Screens from PubChem BioAssay.
A selection: hits, their analogues and other compounds. The true share with any hit is near 4.6%.
tim23-1 inh – growth inhibitors of tim23-1 mutant yeast, primary screen, luminescence, uHTS; inhibition, % at 20 µM; 1.3% of 330,000 active; S. cerevisiae tim23-1 growth, BacTiter-Glo luminescence, 24 h;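 active = growth inhibition of the mutant yeast at or above 50%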;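 note: temperature-sensitive mutant grown at 25 °C; plate controls were DMSO-treated mutant yeast for no effect and medium wells lacking yeast for full effect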
TIM10 inh – growth inhibitors of isogenic TIM10 control yeast, primary screen, counter-screen for tim10-1 yeast inhibitor project, luminescence, uHTS; 1.4% of 330,000 active; AID 463195, 2010; S. cerevisiae TIM10 strain growth, BacTiter-Glo luminescence, 24 h; inhibition, % at 10 µM;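 active = inhibition of 40% or more at the single tested concentration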;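 note: wild-type TIM10 isogenic control strain grown at permissive 25 °C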
SKKanGAS inh – S. pyogenes SKKanGAS growth inhibitors in kanamycin, primary screen, streptokinase expression inhibitor project, SKKanGAS strain, BacTiter-Glo luminescence; 6 h; 1.3% of 300,000 active; inhibition, % at 7.5 µM; AID 1662, 2009;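 active = mean replicate score, as percent of positive control median, at least 50; inconclusive = mean below 50 but one replicate at or above 50; inactive = mean and every replicate below 50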;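 note: strain carries kanamycin resistance gene driven by streptokinase promoter and grows in 40 µg/ml kanamycin; loss of luminescence reflects streptokinase promoter inhibition or plain growth inhibition; 0% = median of DMSO wells and 100% = positive control at its reference dose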
tim10-1 inh – growth inhibitors of tim10-1 mutant yeast, primary screen, luminescence, uHTS; S. cerevisiae tim10-1 ts strain growth, BacTiter-Glo, 24 h; AID 463190, 2010; inhibition, % at 20 µM; 2.2% of 330,000 active;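 active = inhibition of at least 40%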;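 note: mutant grown at 25 °C; 0% = DMSO wells with yeast and 100% = wells holding no yeast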
V-ATPase pH – regulators of yeast V-ATPase proton pumping, primary screen, pHLuorin cytosolic pH fluorescence; S. cerevisiae; response, % at 10 µM; 0.37% of 350,000 active; in the data active = response mostly above about 7.3%, no sharp cut-off; inactive = mostly below about 5.4%; note: actives read high
PfHsp90 yeast 2 – growth inhibition of PfHsp90-expressing yeast, primary screen, antimalarial PfHsp90 inhibitor project, S. cerevisiae, BacTiter-Glo luminescence, single point, set 2; BacTiter-Glo ATP, 48 h; yeast lacking PDR1 and PDR3 efflux regulators; inhibition, % at 9.4 µM; 0.32% of 310,000 active; AID 504621, 2011;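 active = every replicate shows inhibition above about 80%, whatever the replicate mean, limit read from the data; inconclusive = mean inhibition reaches the set limit but some replicate falls short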;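 note: 0% = DMSO neutral controls and 100% = 20 µM radicicol positive controls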
tim10-1 conf – growth inhibitors of tim10-1 mutant yeast, confirmation, single concentration, luminescence, S. cerevisiae; shares compounds with tim10-1 inh; S. cerevisiae tim10-1 ts strain growth, BacTiter-Glo, 24 h; inhibition, % at 20 µM; 56% of 7,400 active; AID 463213, 2010;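 active = inhibition of yeast growth at or above a set limit in either of two repeat tests at 20 µM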;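 note: tim10-1 mutant grown at permissive 25 °C to find synthetic lethal compounds; 0% = DMSO yeast wells and 100% = medium wells without yeast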
Active calls of the source: *; ? = inconclusive; · = no result given.

SMILES | tim23-1 inh | TIM10 inh | SKKanGAS inh | tim10-1 inh | V-ATPase pH | PfHsp90 yeast 2 | tim10-1 conf
O=[N+]([O-])c1ccc(N2CCN(S(=O)(=O)c3ccccc3)CC2)cc1 | 14 | -6 | -12 | 7 | 7 | 1 | ·
O=C(c1ccc(-c2cccc(C(F)(F)F)c2)o1)N1CCCCCCC1 | 33 | 13 | -1 | 41* | -1 | -7 | 30*
COc1cc(Br)cc(/C=C/c2ccc3cccc(O)c3n2)c1O | 41 | 20 | 101* | 49* | -4 | -65 | 38*
CC(C)(C)Cc1nc2ccccc2n1CCc1ccccc1 | 36 | 37 | 14 | 41* | -1 | -14 | 27
COc1cc(/C=C2\SC(N3CCCCC3)=NC2=O)cc(OC)c1OC | 13 | 9 | 7 | 37 | 0 | -5 | ·
CCCCNC(=NCc1cccc(C(F)(F)F)c1)Nc1ccccc1 | 13 | 12 | 3 | -10 | 0 | -30 | ·
CC(Cl)C(=O)NC(=O)NC12CC3CC(CC(C3)C1)C2 (stereo not drawn) | 45 | 29 | 6 | 42* | -1 | 2 | 26
O=C(Cn1nnc(-c2ccccc2)n1)N/N=C/c1cccc([N+](=O)[O-])c1 | 8 | 11 | -5 | 11 | -2 | -56 | ·
COc1ccc(C(C)=O)cc1CSc1nnc(-c2ccc(Cl)cc2)n1-c1ccccc1 | 45 | 27 | 11 | 37 | -2 | -18 | ·
COc1ccc(C2=NN(C(=O)CSc3nnc(-c4ccccc4F)o3)C(c3ccco3)C2)cc1 (stereo not drawn) | 42 | 26 | 20 | 48* | 4 | 3 | 38*
O=C(CCCN1C(=O)/C(=C/c2ccccc2Cl)SC1=S)Nc1ccccn1 | 33 | 18 | 11 | 36 | 0 | -6 | ·
O=C(C1CCCN(c2ncnc3c2nc2n3CCCCC2)C1)N1CCN(c2cccc(Cl)c2)CC1 (stereo not drawn) | 24 | 8 | 19 | 41* | 0 | -2 | 4
CC[C@@H]1CC=C[C@H]2[C@H]1C(=O)N(Cc1ccccc1)[C@H]2c1ccoc1 | -14 | -4 | -1 | 77* | -3 | · | 73*
Cn1c(=O)cc(C(=O)N/N=C/c2ccc(F)cc2)[nH]c1=O | 9 | -14 | 0 | 0 | 3 | -11 | ·
COc1cc(NC(=O)CN2C(=O)CSc3ccc(S(=O)(=O)N4CCCC4)cc32)cc(OC)c1 | 5 | 3 | -8 | 0 | 1 | 29 | ·
O=C(c1ccc2ncsc2c1)N1CCN(c2ccccc2Cl)CC1 | 42 | 18 | 3 | 49* | 1 | 12 | 38*
CN1CCCCCC1=Nc1ccc([N+](=O)[O-])cc1 | 10 | 10 | 0 | 7 | 7 | 5 | ·
CCOC(=O)CSc1cc(C)c(C#N)c2nc3ccccc3n12 | 28 | -3 | 0 | 41* | -5 | 14 | 26
Cc1cccnc1Nc1nc(-c2ccccc2)cs1 | 50 | 1 | 14 | 8 | 0 | -7 | ·
O=C(CSc1n[nH]c(-c2ccccc2O)n1)N1CCCc2ccccc21 | 31 | 27 | -1 | 45* | -1 | 5 | 25
COc1cccc2sc(NN)nc12 | -5 | 5 | 5 | 19 | 5 | -38 | ·
Cc1ccc(Cl)cc1N1CCN(Cc2nc3c(c(=O)[nH]c(=O)n3C)n2CCc2ccccc2)CC1 | -5 | -5 | 1 | -3 | -2 | -1 | ·
COc1ccc(NC(=O)CN(C)CC(=O)NC2CCC(C)CC2)cc1 (stereo not drawn) | 21 | 9 | · | 13 | 1 | 1 | ·
CCOc1ccccc1NC1=C(Cl)C(=O)N(Cc2ccccc2)C1=O | -3 | 24 | 32 | 44* | -3 | -8 | 21
O=C(Nc1ccc(CN2CCOCC2)cc1)c1ccc(-c2cc(Cl)ccc2Cl)o1 | 11 | 14 | 10 | 44* | -1 | 8 | 29
SMILES | tim23-1 inh | TIM10 inh | SKKanGAS inh | tim10-1 inh | V-ATPase pH | PfHsp90 yeast 2 | tim10-1 conf
O=[N+]([O-])c1cc(/C=N/O)ccc1Oc1ccccc1Cl | 33 | 27 | 1 | 55* | 1 | 106* | 42*
CCCCCCCCCCOC(=O)Cn1c(COc2ccccc2OC)[n+](C)c2ccccc21 | 23 | 33 | 75* | 46* | 1 | -31 | 65*
Cc1ccc(CN2CCSc3ccc(C(=O)NCC4CCCO4)cc32)cc1 (stereo not drawn) | 44 | 21 | 0 | 41* | 1 | -14 | 17
COc1ccc(-c2nc(S(=O)(=O)c3ccccc3)c(NCCCN3CCOCC3)o2)cc1 | 1 | -4 | · | -3 | -3 | · | ·
CCCCCCCC(=O)OCC(O)CO (stereo not drawn) | 10 | 5 | 1 | 18 | 1 | -33 | ·
CSc1nc2nccc(/C=C\c3ccccc3)n2n1 | 34 | 24 | 3 | 53* | 5 | 12 | 38*
CC(=O)OCCc1c2ccccc2c(CCCN(C)C)c2ccccc12 | 3 | 14 | 1 | 40* | 8 | 12 | 28
CCC1(CCC(C)C)SC(N)=NC1=O (stereo not drawn) | · | · | · | · | 4 | · | ·
CC1CCc2nc3ccc(S(=O)(=O)N4CCC(C(=O)NC(C)c5ccccc5)CC4)cc3c(C(=O)O)c2C1 (stereo not drawn) | -1 | 4 | 3 | 0 | 0 | -7 | ·
Cc1cccc(N=C2NC(=O)/C(=C\c3cccs3)S2)c1 | 50 | 34 | -9 | 20 | 3 | -38 | ·
CCCc1nn(C)c2c1C(c1cccnc1)C(C#N)=C(N)O2 (stereo not drawn) | 29 | 3 | -3 | 41* | 1 | 16 | 27
CCN(CC)CCN(C(=O)c1ccc2c(c1)CCCC2)c1nc2ccc(C)cc2s1 | 46 | 26 | 4 | 37 | 2 | 15 | ·
CC[C@@H]1CC=C[C@H]2[C@H]1C(=O)N(Cc1ccccc1)[C@H]2c1ccc(OC)c(Cl)c1 | 38 | 36 | 59* | 43* | 6 | -16 | 29
CC(C)C(C(=O)OCC(=O)c1ccccc1)N1C(=O)C2C3C=CC(C3)C2C1=O (stereo not drawn) | 20 | 10 | -11 | 23 | -3 | 15 | ·
CC(C)(C)C(=O)CSc1ccc(S(=O)(=O)N2CCN(Cc3ccccc3)CC2)cn1 | 39 | 24 | · | 42* | 1 | 0 | 36*
COc1ccc(C)cc1NC(=O)NCCC1=CCCCC1 | 41 | 38 | -1 | 43* | 4 | · | 31*
Cc1cccc(C(=O)CC(=O)c2cc(Cl)ccc2O)c1 | 41 | 29 | 94* | 47* | 0 | 19 | 63*
CCOc1ccccc1NC(=O)/C=C/C(N)=O | 22 | 33 | 6 | 40* | -1 | -12 | 34*
CCC(C)NC(=O)c1cc2c(=O)n3ccccc3nc2s1 (stereo not drawn) | 26 | -3 | -15 | 21 | 2 | 18 | ·
